# Laboratory results: PubChem BioAssay AID485338 (The Scripps Research Institute Molecular Screening Center, 2010)
# Potency and affinity values are given separately. Calls of active or inactive are those of the source.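 How the source made its calls: active means mean inhibition of cell viability at 10 µM of at least 40% (some results past the limit were not filed as active); inactive means the rest.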
# Assay: cytotoxicity in DLD-1 colorectal cells, late-stage follow-up, cytotoxicity control for KLF5 inhibitor project, cell-based, luminescence, round 1 (AID 485338)
# Conditions: DLD-1 viability, CellTiter-Glo ATP luminescence; series mostly up to 20 µM
row,Structure (SMILES),outcome
1,CCOC(=O)c1sc(NC(=O)c2ccc3ncsc3c2)nc1C,inactive
2,CCCc1ccc(-c2ccc(/C=C/C(=O)O)cc2)nc1,inactive
3,Cc1ccc2nc(NC(=O)CCCc3nc4ccccc4s3)sc2c1,inactive
4,COC(=O)c1ccc2nc(Nc3nc4ccc(F)cc4s3)sc2c1,inactive
